Assay results taken from PubChem BioAssay (NCI).
“And” between values parts separate entries of the source, which are not always exact repeats. Equal values may be shown once. About 83,000 compounds went through this panel and 20% of them were active in at least one assay; those are over-represented in the sample as a whole.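 Compound tested at a single concentration for 48 hours in 96-well plates; a percent growth value below 10 was scored as active.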 Unmarked numbers belong to inactive results. The source made the active and inactive calls.

Columns and labels:
Test in all cases: NCI-60 one-dose screen, 48 h (100 = growth as untreated, 0 = no growth, -100 = all killed)
Details in all cases: 10 µM unless noted
NCI-H23 lung = test system: NCI-H23 lung
NCI-H226 lung = test system: NCI-H226 lung
NCI-H322M lung = test system: NCI-H322M lung
HOP-62 NSCLC = test system: HOP-62 NSCLC
NCI-H460 lung = test system: NCI-H460 lung
HOP-92 NSCLC = test system: HOP-92 NSCLC
NCI-H522 lung = test system: NCI-H522 lung
A549/ATCC NSCLC = test system: A549/ATCC NSCLC
786-0 renal = test system: 786-0 renal
COLO 205 colon = test system: COLO 205 colon

SMILES	growth (NCI-H23 lung)	growth (NCI-H226 lung)	growth (NCI-H322M lung)	growth (HOP-62 NSCLC)	growth (NCI-H460 lung)	growth (HOP-92 NSCLC)	growth (NCI-H522 lung)	growth (A549/ATCC NSCLC)	growth (786-0 renal)	growth (COLO 205 colon)
Brc1ccc(/C=C(/C2=NCCN2)n2ccc3ccccc32)cc1	87%	62.1%	75.7%	68.3%	76.4%	34.3%	62.7%	77.9%	81.6%	64.8%
O=c1c(/C=C/c2ccco2)nnc2sc(Nc3ccc(Cl)cc3)nn12	96.2%	85.4%	83.8%	89%	101%	89.2%	90.8%	101%	103%	114%
CC(C)=CCc1cc(O)c(O)c2oc3cc(O)cc(O)c3c(=O)c12	51.1%	96.9%	75.1%	45.9%	25.1%	86.9%	58.4%	43.3%	64.8%	91.7%
N#Cc1cc(-c2ccnc(Nc3ccc(NC(=O)CCl)cc3)n2)ccc1N1CCCC1	-31.3% (active)	-12.4% (active)	53.4%	-4.87% (active)	-35.9% (active)	28.4%	-41.3% (active)	-26.7% (active)	-14.6% (active)	-59.6% (active)
Cc1ccc(-c2nc3nc(-c4ccc(Cl)cc4)nc(N4CCCNCC4)c3o2)cc1	96.4%	111%	17.4%	97.6%	-81.6% (active)	83.6%	62.2%	-81.6% (active)	-82.9% (active)	-66.4% (active)
CCCCCO/N=C\c1c2c(O)c3c(O)c(C)c4c(c3c1O)C(=O)C(C)(O/C=C\C(OC)C(C)C(OC(C)=O)C(C)C(O)C(C)C(O)C(C)/C=C\C=C(\C)C(=O)N2)O4 (stereo not given)	19.7%	26.9%	53.2%	34.7%	5.62% (active)	-5.96% (active)	6.3% (active)	20.9%	31.6%	2.86% (active)
CCCCC1=C(Br)C(=O)c2nc(C)ccc2C1=O	92.8%	91.2%	88.8%	89.9%	98.8%	-8.03% (active)	62.5%	92%	95.2%	37.1%
COc1ccc(-c2[nH]c3ccccc3c2-c2ccc(OC)cc2)cc1	53%	112%	84.2%	51.9%	43.2%	42.6%	55.6%	75.7%	51.7%	75.3%
CCN(CC)CC#CCOC(=O)[C@]1(C)CCC[C@]2(C)c3ccc(C(C)C)cc3CC[C@@H]12	70.8%	82.5%	93.7%	96.2%	97.9%	76.7%	80.6%	87.5%	81.2%	80.2%
C[C@@H]1O[C@@H](O[C@H]2[C@@H](OC(=O)[C@]34CCC(C)(C)C[C@H]3C3=CC[C@@H]5[C@@]6(C)C[C@H](O)[C@H](O[C@@H]7O[C@H](CO)[C@@H](O)[C@H](O)[C@H]7O)[C@@](C)(CO)[C@@H]6CC[C@@]5(C)[C@]3(C)C[C@H]4O)OC[C@@H](O)[C@@H]2O)[C@H](O)[C@H](O[C@@H]2OC[C@@H](O)[C@H](O[C@@H]3OC[C@](O)(CO)[C@H]3O[C@@H]3OC[C@@H](O)[C@H](O)[C@H]3O)[C@H]2O)[C@H]1O[C@@H]1OC[C@](O)(CO)[C@H]1O	48.7%	99.2%	56.4%	74%	110%	103%	29.8%	50.2%	46.9%	2.01% (active)
CS(=O)(=O)Nc1cc(-c2ccc3ncnc(Nc4ccc(F)c(Cl)c4)c3c2)cnc1Cl	16.9%	17.6%	3.88% (active)	15.1%	10.6%	-23.6% (active)	14%	1.72% (active)	7.37% (active)	-57.2% (active)
COc1ccc(N2CCN(S(=O)(=O)c3oc(-c4ccccc4)nc3C#N)CC2)cc1	57.3%	64.5%	97.6%	106%	94.8%	101%	25.2%	99.4%	85.5%	80%
O=S(=O)(Nc1ccc(F)cc1)c1ccc(-c2cnc(C3CC3)o2)cc1	42%	63.9%	52.8%	34.7%	15.8%	50.5%	0.0519% (active)	37.8%	38.5%	20.2%
N#Cc1c(-c2cccc(F)c2)cc(-c2cccnc2)[nH]c1=O	105%	101%	101%	95.7%	109%	110%	90.1%	101%	97.6%	108%
O=Nc1c(O)ccc2ccccc12	89.7%	93.2% and 97.4%	97.1%	117% and 101%	96.4% and 106%	66% and 87.1%	41.8% and 86.2%	72.2% and 100%	92.1% and 104%	71.1% and 110%
C=C1C(=O)O[C@H]2[C@H]1CC/C(COC(=O)NCc1ccc(Cn3c(=O)sn(CCCI)c3=O)cc1)=C\CC[C@@]1(C)O[C@@H]21	72.1%	77.9%	97.5%	96%	102%	-29.3% (active)	-68.2% (active)	95.5%	6.22% (active)	-45.8% (active)
COc1cc(CNC(=O)CCCC/C=C/C(C)C)ccc1OCc1cn(-c2ccc([N+](=O)[O-])cc2)nn1	83.2%	89.6%	97.9%	80.9%	99.8%	90.3%	78.2%	84.1%	93.7%	118%
COc1cc(-c2nc(SCCC(C)C)nc(Nc3ccc(F)cc3)c2C#N)cc(OC)c1OC	84.3%	90.4%	63.2%	17.8%	21.4%	72.6%	75%	28.3%	46.1%	79.6%
CC(C)(C)CC(N)=O	100%	95.6%	108%	89.4%	103%	104%	111%	97.6%	101%	109%
ON=C1CCCCCCCC1	99.6% and 98%	105%	96.4%	104%	114% and 110%	105% and 102%	94.1% and 92.8%	103% and 110%	116% and 95.6%	102% and 112%
COc1ccc(-c2csc(NC(=O)CN3CCN(CCO)CC3)n2)cc1NS(=O)(=O)c1cccc2c(N(C)C)cccc12	88.1%	92.5%	89.9%	79.9%	67.1%	50.7%	79%	75.7%	57.7%	62%
O=C(Nc1ccc(F)cc1)c1cc2cc(Nc3nc(-c4ccccc4)nc4ccccc34)ccc2oc1=O	90.1%	102%	100%	84.2%	113%	103%	97.6%	92.5%	98.4%	123%
COc1ccc2c(c1)c(C(=O)c1nc(-c3cn(C)c4ccccc34)no1)cn2C	94.6%	83%	86.5%	92.5%	101%	110%	69.6%	90.7%	107%	97.7%
N=c1c2c(-c3ccccc3)c(-c3ccccc3)oc2ncn1NC(=O)c1cccnc1	93.2%	108%	98.7%	102%	105%	91%	95.1%	103%	99%	115%
Cc1nc2sc(C(=O)Nc3cccc4ccccc34)c(N)c2cc1C(=O)/C=C/c1ccccc1	9.08% (active)	-59.4% (active)	24%	-21.1% (active)	-34.2% (active)	28.3%	-33.4% (active)	12.9%	-55.5% (active)	-15% (active)
CC/C=C\C/C=C\C[C@H](O)C/C=C1/C(=O)C=C[C@@H]1C/C=C\CCCC(=O)OC	-19.9% (active)	-48.3% (active)	10.6%	-30.3% (active)	-40% (active)	-23% (active)	-52.3% (active)	-23.7% (active)	-60.6% (active)	-69.4% (active)
